# L3MBTL1 block: blocks human L3MBTL1. Q9Y468. AlphaScreen L3MBTL1–H3K9me1 peptide binding. Potency, µM (highest dose often 57.1 µM), without a hit: at the top dose activity, negative = inhibition, usual class: inhibitors. 0.66% of 230,000 active; further: potency means the concentration at half of the fitted maximal effect; on the % scale 0 is the no-effect control and ±100 the full control effect; nearly all actives have a fitted effect of over 60% in size
#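 L3MBTL1 50 nM + b-AHA-H3(1-15)K9me1 75 nM, 30 min RT; compound added, 30 min RT; streptavidin donor/Ni-chelate acceptor beads 10 ug/mL each final, 30 min RT dark; AlphaScreen read.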
# G9a block: G9a (human) methyltransferase inhibition; Q96KQ7; 8.8% of 350,000 active; Potency, µM (top dose mostly 102 µM), for inactives: top-dose activity, negative = inhibition, most hits filed as inhibitors; G9a H3K9 monomethylation, AlphaScreen, 2 h; further: potency means the concentration at half of the fitted maximal effect; on the % scale 0 is the no-effect control and ±100 the full control effect; nearly all actives have a fitted effect of over 75% in size
# Target sequence (Q96KQ7 913-1193 limits assumed): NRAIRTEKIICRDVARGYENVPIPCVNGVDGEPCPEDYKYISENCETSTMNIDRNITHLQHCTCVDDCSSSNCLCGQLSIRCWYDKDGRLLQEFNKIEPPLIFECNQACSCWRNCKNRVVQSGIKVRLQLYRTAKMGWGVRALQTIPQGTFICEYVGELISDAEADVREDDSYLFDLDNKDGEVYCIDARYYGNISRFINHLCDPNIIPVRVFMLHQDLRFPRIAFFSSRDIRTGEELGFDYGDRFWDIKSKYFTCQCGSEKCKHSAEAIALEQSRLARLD
#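 G9a (20 nM) preincubated 15 min RT with compounds, then 500 nM biotinylated H3K9 peptide and 20 uM SAM added; 2 h RT reaction. Monomethyl-H3K9 product detected by AlphaScreen with anti-H3K9me1 antibody, streptavidin donor and anti-rabbit IgG acceptor beads.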
# HP1b chromo inh: HP1-beta chromodomain-methylated histone interaction inhibition; 0.56% of 390,000 active; P83916; AlphaScreen HP1-beta / biotin-H3K9me3 peptide binding; Potency, µM (highest dose often 114 µM), for the others: top-dose activity change, negative = inhibition, most hits filed as inhibitors; further: potency means the concentration at half of the fitted maximal effect; nearly all actives have a fitted effect of over 70% in size
# Target sequence (P83916 whole entry, looked up): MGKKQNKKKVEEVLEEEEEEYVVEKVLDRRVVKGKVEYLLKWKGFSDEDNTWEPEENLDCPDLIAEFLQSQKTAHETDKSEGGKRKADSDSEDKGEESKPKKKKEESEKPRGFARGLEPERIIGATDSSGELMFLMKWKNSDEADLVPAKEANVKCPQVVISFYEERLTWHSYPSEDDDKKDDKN
#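 AlphaScreen: HP1-beta (50 nM) preformed 30 min with biotin-H3(1-18)K9me3 peptide (50 nM) in PBS pH 7.4, 0.01% Tween-20. Compound added for 30 min at RT, then streptavidin donor/nickel chelate acceptor beads (10 ug/mL) for 30 min.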
# JMJD2A Tudor inh: JMJD2A Tudor domain (human) inhibition. 4.4% of 390,000 active. AlphaScreen JMJD2A-Tudor / H3K4me3 peptide binding. Potency, µM (titrated, usually from 114 µM), inactives show at the highest dose activity change, negative = inhibition, actives largely listed as inhibitors. AID 504339; further: potency means the concentration at half of the fitted maximal effect; on the % scale 0 is the no-effect control and ±100 the full control effect; nearly all actives have a fitted effect of over 50% in size
# BAZ2B inh: inhibitors of human BAZ2B bromodomain. AlphaScreen BAZ2B-H3K14Ac peptide displacement. 4.4% of 360,000 active. Potency, µM (titrated, usually from 114 µM), without a hit: top-dose activity change, negative = inhibition, hits mostly inhibitors. Q9UIF8; further: potency means the concentration at half of the fitted maximal effect; on the % scale 0 is the no-effect control and ±100 the full control effect; nearly all actives have a fitted effect of over 60% in size
#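 Compounds, titrated to a top concentration of 110 uM, were incubated 30 min at room temperature with preformed BAZ2B/acetyl-K14 H3 peptide complex (50 nM each). Proximity signal was measured by AlphaScreen after 20 min with beads.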
# PI5P4Ka inh: inhibitors of human PI5P4K alpha | P48426 | PI5P4Kalpha enzyme, ADP-Glo luminescence, 60 min; stronger effect = lower value | max response, % | 1.2% of 330,000 active; active means max response of -50% or lower; inconclusive means between -30% and -50%; inactive means -30% or higher; further: value at the top dose of about 77 µM; on the % scale 0 is the no-effect control and ±100 the full control effect
#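 Reactions run in 0.038 M HEPES pH 7.4, 0.28 mM EGTA, 0.1% CHAPS and 5% DMSO, with PI5P4Kalpha, substrate, compound and 5 microM ATP final, one hour at room temperature. Readout is ADP-Glo luminescence.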
# An asterisk follows results filed as active; ? = inconclusive; . = not tested or not shown; [ ] = dose if it differs, or a comment. Compounds with a hit are over-represented: about 11% of the library has one in this group of screens. Unless noted, the call rests on the fitted dose curve; in most records, active means well fitted inhibition curve with a large enough effect; inconclusive means small, poorly fitted or top-dose-only effect; inactive means no such curve, though single readings can be large or run the other way.
SMILES,L3MBTL1 block,G9a block,HP1b chromo inh,JMJD2A Tudor inh,BAZ2B inh,PI5P4Ka inh
O=C(Nc1ccc(Nc2ccccc2)cc1)c1cc([N+](=O)[O-])ccc1Cl,-19.6%,-22.7%,19.3%,?,39.8µM*,9.0
Fc1ccccc1CNCCC(Cc1ccccc1)c1ccc2c(c1)OCO2 (stereo unspecified),-4.4%,?,-4.3%,-24.4%,-30.6%,2.3
Cc1cc(CN(C)C(=O)CC2C(=O)NCCN2Cc2ccc(-c3ccccc3)cc2)on1 (stereo unspecified),.,39.8µM*,15.8%,-31.9%,?,1.5
Cc1ccc(O)c(N=Cc2ccc(C)s2)c1,3.2%,-50.1%[59 µM],41.6%,-6.2%,-29.1%,3.3
O=C(NCc1ccco1)C(=S)N1CCCCC1,6.8%,-33.8%,21.7%,-0.4%,-5.6%,-9.1
C/C(=N\Nc1cccc2cccnc12)c1ccccc1O,.,-10.1%,44.2%,-11.3%,9.9%,28.2
Cc1nc2ccccn2c1/C(O)=C1\C(=O)C(=O)N(CCN2CCOCC2)C1c1ccncc1 (stereo unspecified),4.8%,?,2.4%,25.1µM*,?,8.5
Cc1cccc(NC(=O)CSc2nnc(-c3ccco3)c(-c3ccco3)n2)c1C,?,21.6%[0.501 µM],?,50.1µM*,35.5µM*,-77.4*
CCCCNc1ccc(C(CC(N)=O)NC(=O)Cc2cccc3ccccc23)cc1[N+](=O)[O-] (stereo unspecified),.,-8.3%[12.7 µM],33.0%,-10.6%,14.7%,-9.7
Cc1ccc(CN2CCN(/N=C/c3ccc(C(F)(F)F)cc3)CC2)cc1,1.4%,5.9%[59 µM],?,?,-34.2%,23.1
O=C(Nc1cccc(C(=O)N2CCCCC2)c1)c1nsc2ccccc12,.,-29.9%[59 µM],13.3%[57 µM],-24.7%,2.8%,.
O=C(COc1ccccc1Cl)Nc1ccc(N2CCCC2)cc1,.,7.94µM*,1.9%,?,-38.6%,-8.6
Cc1ccc(CN2CCN(/N=C/c3ccc(C)s3)CC2)cc1,-23.4%,-18.3%[59 µM],?,?,39.8µM*,0.3
CC1=C(CC(=O)O)c2cc(F)ccc2/C1=C/c1ccc(S(C)=O)cc1 (stereo unspecified),.,50.1µM*,12.2%,-17.3%,-16.2%,-16.0
CCCc1nc2c(s1)CCc1onc(-c3ccc(Cl)cc3)c1-2,13.8%,-4.8%[2.33 µM],67.3%,16.6%,23.7%,21.6
NC(=O)c1ccc(NC(=O)CSc2nncn2-c2ccccc2)cc1,.,22.4µM*,21.7%,-6.0%,-1.6%,48.6
Cc1ccc(-c2nnc(SCc3ccccc3C#N)o2)cc1,.,5.1%[59 µM],23.9%,-11.2%,-6.5%,.
Fc1cccc(NC(=S)N2CCc3ccccc32)c1,.,?,14.8%,-22.1%,-28.1%,0.4
O=C1NC(=S)S/C1=C\c1ccc2ccccc2c1,.,-5.4%,-5.2%,?,50.1µM*,-62.3*
COc1ccc(NC(=O)Cc2nnc(SCC(=O)Nc3nccs3)n2C)cc1,.,12.3%,19.3%,?,-10.9%,-1.9
COc1ccc(NC(=O)Cn2c(SCc3ccc(C)cc3)nc3cccnc32)cc1OC,.,-26.0%[59 µM],22.0%,-3.0%,3.2%,.
CC(C)N1C(=O)CC(Nc2cccc3cccc(N)c23)C1=O (stereo unspecified),-18.9%,44.7µM*,-23.1%,?,?,-26.1
CC(C)(C)OC(=O)N/N=C\c1cccnc1,.,1.26µM*,2.6%,-15.0%[11.4 µM],-31.0%,12.8
COc1ccc2c(Sc3ccccc3)c(C(=O)NCc3cc(Br)ccc3OC)[nH]c2c1,.,-38.6%[59 µM],16.8%,-11.9%,-9.3%,.
CCOC(=O)c1n[nH]c2ccccc12,15.7%[11.4 µM],13.4%[59 µM],24.5%,-12.2%,4.0%,4.6
O=C(c1ccccc1)n1nc(-c2ccco2)nc1NCc1ccccc1Cl,.,-25.6%[59 µM],15.4%,-2.8%,-5.2%,.
CCOc1ccc2c(c1)n(CO)c(=S)n2CO,7.5%,2.24µM*,6.2%,79.4µM*,-0.3%,0.2

# Assay outcomes: PubChem BioAssay, National Center for Advancing Translational Sciences (NCATS)
